Screens: PubChem, The Scripps Research Institute Molecular Screening Center
MITF inh – blocks human microphthalmia-associated transcription factor; 650,000 tested, 0.91% active; inhibition, % at 2.6 µM; AlphaScreen MITF homodimerization, bead proximity signal; AID 1259374; O75030; in the data active means inhibition above about 50%
Target sequence (O75030 whole entry, looked up): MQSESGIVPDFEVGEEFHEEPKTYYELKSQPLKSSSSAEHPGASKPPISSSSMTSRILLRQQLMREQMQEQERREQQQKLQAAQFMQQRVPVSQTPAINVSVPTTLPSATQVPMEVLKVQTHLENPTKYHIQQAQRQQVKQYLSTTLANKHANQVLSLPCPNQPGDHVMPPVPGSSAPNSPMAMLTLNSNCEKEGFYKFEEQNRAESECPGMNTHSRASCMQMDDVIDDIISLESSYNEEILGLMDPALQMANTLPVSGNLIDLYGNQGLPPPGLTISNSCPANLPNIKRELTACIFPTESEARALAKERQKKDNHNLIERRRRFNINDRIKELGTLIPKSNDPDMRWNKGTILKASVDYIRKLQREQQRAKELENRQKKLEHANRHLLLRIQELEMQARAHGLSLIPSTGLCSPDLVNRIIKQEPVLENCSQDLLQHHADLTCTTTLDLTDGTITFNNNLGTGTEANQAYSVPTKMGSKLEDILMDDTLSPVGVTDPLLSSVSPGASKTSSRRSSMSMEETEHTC
FBW7 activator – activators of human E3 ligase FBW7 | 650,000 tested, 0.13% active | Q969H0 | AID 1259310 | AlphaScreen FBW7–phospho-cyclin E peptide binding, activator screen | normalized activity (activation), % at 26.1 µM; in the data active means normalized activity above about 1.9%;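 further: purified mutant Fbw7 with reduced substrate affinity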
GPR151 ag – activates the human receptor GPR151; Q8TDV0; PathHunter beta-arrestin GPR151 cells, luminescence; activation, % at 11.2 µM; 650,000 tested, 1% active; AID 1508602; in the data active means activation above about 4.9%
TEAD-YAP inh – TEAD-YAP interaction inhibition. 640,000 tested, 1.4% active. inhibition, % at 9.12 µM. AID 1259422. HEK-TIYL cells, TEAD-Gal4/YAP UAS-luciferase luminescence; in the data active means inhibition above about 32%
GPR151 confirm – human GPR151 activation, confirmation screen; 6,700 tested, under 10 active; shares compounds with GPR151 ag; AID 1508609; GPR151 PathHunter beta-arrestin cells, luminescence, 90 min; % of EA-reagent control over plate median; activation, % at 11.2 µM;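 active means mean percent activation across replicates above the confirmation screen cutoff of 4.91%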
GPR119 ag – activates human GPR119 in a GPR151 counter-screen; activation, % at 11.2 µM; shares compounds with GPR151 ag; 6,700 tested, 0.3% active; GPR119 PathHunter beta-arrestin cells, luminescence, 90 min; 0 = compound-well median, 100 = enzyme-acceptor control;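 active means mean percent activation in the counterscreen above 29.09%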;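 further: counterscreen on off-target GPR119 to flag nonselective hits from the GPR151 activator screen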
A number is an active result. Sampled rows, rich in hits. Any-hit rate of the full collection: about 3.5%.

What do the screens show for `COc1ccccc1C1C(C#N)=C(N)OC(C)=C1C(=O)Nc1ccc(SC)cc1` (stereo not drawn)?
MITF inh: inactive; FBW7 activator: inactive; GPR151 ag: inactive; TEAD-YAP inh: inactive

How did COc1ccc(/C=N/NC(=O)c2ccoc2C)cc1Br do in these assays?
MITF inh: inactive; FBW7 activator: inactive; GPR151 ag: inactive; TEAD-YAP inh: inactive

What do the screens show for `C[C@H](CN)Oc1ncccc1C(=O)Nc1ccc2[nH]ncc2c1`?
MITF inh: inactive; FBW7 activator: inactive; GPR151 ag: 5.7; TEAD-YAP inh: inactive; GPR151 confirm: inactive; GPR119 ag: inactive

How did O=C1CC(c2nc3ccccc3n2Cc2ccccc2F)CN1c1ccccc1 (stereo not drawn) do in these assays?
MITF inh: inactive; FBW7 activator: inactive; GPR151 ag: 8.8; TEAD-YAP inh: inactive; GPR151 confirm: inactive; GPR119 ag: inactive

What do the screens show for `Cc1cc(/C=C2/C(=N)N3C=CSC3=NC2=O)c(C)n1-c1ccc(Cl)cc1`?
MITF inh: inactive; FBW7 activator: inactive; GPR151 ag: inactive; TEAD-YAP inh: inactive

Results for CCOc1cc(/C=C2\SC(=S)N(CCOC)C2=O)ccc1O ?
MITF inh: inactive; FBW7 activator: inactive; GPR151 ag: inactive; TEAD-YAP inh: inactive

Results for COc1ccc(N2CCN(S(=O)(=O)Cc3ccccc3)CC2)cc1 ?
MITF inh: inactive; FBW7 activator: inactive; GPR151 ag: 6.8; TEAD-YAP inh: inactive; GPR151 confirm: inactive; GPR119 ag: inactive

Results for CCOC(=O)c1cc(-c2ccccc2)oc1CN1CCOCC1 ?
MITF inh: inactive; FBW7 activator: inactive; GPR151 ag: 8.9; TEAD-YAP inh: inactive; GPR151 confirm: inactive; GPR119 ag: inactive

Results for O=C(/C=C/c1c(F)cccc1Cl)NCCN1CCOCC1 ?
MITF inh: inactive; FBW7 activator: inactive; GPR151 ag: 6.2; TEAD-YAP inh: inactive; GPR151 confirm: inactive; GPR119 ag: inactive

What do the screens show for `Cc1ccc(NC(=O)COc2ccc(N3CC(C(N)=O)CC3=O)cc2)cc1` (stereo not drawn)?
MITF inh: inactive; FBW7 activator: inactive; GPR151 ag: 6.4; TEAD-YAP inh: inactive; GPR151 confirm: inactive; GPR119 ag: inactive

What do the screens show for `Cc1nc2ccccn2c1-c1csc(Nc2cccc(Cl)c2C)n1`?
MITF inh: inactive; FBW7 activator: inactive; GPR151 ag: inactive; TEAD-YAP inh: inactive

What do the screens show for `CC(=O)Nc1ccc(S(=O)(=O)ON2C(=O)c3ccccc3C2=O)cc1`?
MITF inh: inactive; FBW7 activator: inactive; GPR151 ag: inactive; TEAD-YAP inh: inactive

What do the screens show for `O=C(Nc1ccccc1N1CCN(C(=O)c2ccccc2)CC1)c1ccc2c(c1)OCCO2`?
MITF inh: inactive; FBW7 activator: inactive; GPR151 ag: inactive; TEAD-YAP inh: inactive

How did O=S(=O)(c1ccc(F)cc1)N1CCN(C2CCCC2)CC1 do in these assays?
MITF inh: inactive; FBW7 activator: inactive; GPR151 ag: inactive; TEAD-YAP inh: inactive

What do the screens show for `CCCCC[C@H](O)/C=C/[C@H]1C(=O)C[C@H](O)[C@@H]1C/C=C\CCCC(=O)NC(CO)CO`?
MITF inh: inactive; GPR151 ag: inactive

What do the screens show for `COc1ccc(N2Cc3ccc(C(=O)N/N=C/c4ccco4)cc3C2)cc1`?
MITF inh: inactive; FBW7 activator: inactive; GPR151 ag: inactive; TEAD-YAP inh: inactive

How did CCOC(=O)CC1=CSC2=NC(C(F)(F)F)(C(F)(F)F)NC(=O)N12 do in these assays?
MITF inh: inactive; FBW7 activator: inactive; GPR151 ag: 5.6; TEAD-YAP inh: inactive; GPR151 confirm: inactive; GPR119 ag: inactive

Results for CCOC(=O)c1cnc2cc(C)nn2c1N ?
MITF inh: inactive; FBW7 activator: inactive; GPR151 ag: 9.4; TEAD-YAP inh: inactive; GPR151 confirm: inactive; GPR119 ag: inactive

Results for COCCN1C(=O)CC[C@@]23C1=NC(C(=O)OC)=C(C(=O)OC)[C@@H]2N(C)c1ccccc13 ?
MITF inh: inactive; FBW7 activator: inactive; GPR151 ag: 6.9; GPR151 confirm: inactive; GPR119 ag: inactive

What do the screens show for `O=C(NC1C2CC3CC(C2)CC1C3)c1ccc(CN2CCC(O)CC2)[nH]c1=O` (stereo not drawn)?
MITF inh: inactive; FBW7 activator: inactive; GPR151 ag: inactive; TEAD-YAP inh: inactive

How did Cc1cc(N2C(=O)NC(=O)/C(=C\c3ccccc3OCC#N)C2=O)ccc1Br do in these assays?
MITF inh: inactive; FBW7 activator: inactive; GPR151 ag: 5.6; TEAD-YAP inh: inactive; GPR151 confirm: inactive; GPR119 ag: inactive

What do the screens show for `Cc1cc(Cl)ccc1OC(C)C(=O)NCc1ccco1` (stereo not drawn)?
MITF inh: inactive; FBW7 activator: inactive; GPR151 ag: 6.9; TEAD-YAP inh: inactive; GPR151 confirm: inactive; GPR119 ag: inactive

How did CCCC(=O)NCCc1ccc(F)cc1 do in these assays?
MITF inh: inactive; FBW7 activator: inactive; GPR151 ag: 19.5; TEAD-YAP inh: inactive; GPR151 confirm: inactive; GPR119 ag: inactive

How did CCOc1ccccc1N1CCN(S(=O)(=O)c2ccccc2[N+](=O)[O-])CC1 do in these assays?
MITF inh: inactive; FBW7 activator: inactive; GPR151 ag: 5.7; TEAD-YAP inh: inactive; GPR151 confirm: inactive; GPR119 ag: inactive

What do the screens show for `O=C(Nc1c(F)cccc1F)c1ccccc1Cl`?
MITF inh: inactive; FBW7 activator: inactive; GPR151 ag: inactive; TEAD-YAP inh: inactive

What do the screens show for `CCN(CC)S(=O)(=O)c1ccc(N/N=C/c2ccc(O)cc2)nc1`?
MITF inh: inactive; FBW7 activator: inactive; GPR151 ag: 5.7; TEAD-YAP inh: inactive; GPR151 confirm: inactive; GPR119 ag: inactive

How did COc1ccc2c(CNCc3ccc(F)cc3)c(C(=O)O)n(Cc3ccc(C)cc3)c2c1 do in these assays?
MITF inh: inactive; FBW7 activator: inactive; GPR151 ag: 7.8; TEAD-YAP inh: inactive; GPR151 confirm: inactive; GPR119 ag: inactive

Results for Cc1cc2nnc(SCC(=O)Nc3sc4c(c3C#N)CCCCC4)n2c2ccccc12 ?
MITF inh: inactive; FBW7 activator: inactive; GPR151 ag: 5.9; TEAD-YAP inh: inactive; GPR151 confirm: inactive; GPR119 ag: inactive

How did O=C(/C=C/Nc1ccc(I)cc1)c1ccco1 do in these assays?
MITF inh: inactive; FBW7 activator: inactive; GPR151 ag: inactive; TEAD-YAP inh: inactive

What do the screens show for `C/C(=N\NC(=O)c1cccc(Cl)c1)C1CC1`?
MITF inh: inactive; FBW7 activator: inactive; GPR151 ag: 8.9; TEAD-YAP inh: inactive; GPR151 confirm: inactive; GPR119 ag: inactive

How did O=C(Cn1cncn1)N1CCN(c2ncccn2)CC1 do in these assays?
MITF inh: inactive; FBW7 activator: inactive; GPR151 ag: 7.0; TEAD-YAP inh: inactive; GPR151 confirm: inactive; GPR119 ag: inactive

Results for CN1CCCN(C(=O)C2CC23CCN(Cc2nc(-c4ccccc4)cs2)CC3)CC1 (stereo not drawn) ?
MITF inh: inactive; FBW7 activator: inactive; GPR151 ag: inactive; TEAD-YAP inh: inactive
